For 15 compounds, inhibition results are on record in PubChem BioAssay.

Values without a mark were called inactive. Active and inactive are the calls of the source. Unless noted, no stated cut-off is given here; in the data, active means inhibition above about 30%; inactive means the rest. Bridge positions count the residues as written; N and C are the ends. Square brackets hold non-standard residues; d marks the D form. Peptide text beside a SMILES is read from it.

Test [1] deals with Nuclear receptor coactivator 3 (Homo sapiens) (UniProt Q9Y6Q9). As to the kind of experiment: NCOA3 GAL4-fusion reporter inhibition – cell-based, luminescence, quadruplicate, confirmation (AID 588792;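 active means mean inhibition over 43.08%, the solvent-only control mean plus 3 SD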;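 further: 0% = DMSO treated cells and 100% = gossypol at 36 µM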). To be noted: HEK293 GAL4-SRC3 luciferase reporter, at 3.6 µM, active compounds read high. Background: Reporter assays use an easily measured gene product as a stand-in for the process of interest.
Chain of Nuclear receptor coactivator 3 (Homo sapiens) (Q9Y6Q9 whole entry, looked up, the tested form may be a part): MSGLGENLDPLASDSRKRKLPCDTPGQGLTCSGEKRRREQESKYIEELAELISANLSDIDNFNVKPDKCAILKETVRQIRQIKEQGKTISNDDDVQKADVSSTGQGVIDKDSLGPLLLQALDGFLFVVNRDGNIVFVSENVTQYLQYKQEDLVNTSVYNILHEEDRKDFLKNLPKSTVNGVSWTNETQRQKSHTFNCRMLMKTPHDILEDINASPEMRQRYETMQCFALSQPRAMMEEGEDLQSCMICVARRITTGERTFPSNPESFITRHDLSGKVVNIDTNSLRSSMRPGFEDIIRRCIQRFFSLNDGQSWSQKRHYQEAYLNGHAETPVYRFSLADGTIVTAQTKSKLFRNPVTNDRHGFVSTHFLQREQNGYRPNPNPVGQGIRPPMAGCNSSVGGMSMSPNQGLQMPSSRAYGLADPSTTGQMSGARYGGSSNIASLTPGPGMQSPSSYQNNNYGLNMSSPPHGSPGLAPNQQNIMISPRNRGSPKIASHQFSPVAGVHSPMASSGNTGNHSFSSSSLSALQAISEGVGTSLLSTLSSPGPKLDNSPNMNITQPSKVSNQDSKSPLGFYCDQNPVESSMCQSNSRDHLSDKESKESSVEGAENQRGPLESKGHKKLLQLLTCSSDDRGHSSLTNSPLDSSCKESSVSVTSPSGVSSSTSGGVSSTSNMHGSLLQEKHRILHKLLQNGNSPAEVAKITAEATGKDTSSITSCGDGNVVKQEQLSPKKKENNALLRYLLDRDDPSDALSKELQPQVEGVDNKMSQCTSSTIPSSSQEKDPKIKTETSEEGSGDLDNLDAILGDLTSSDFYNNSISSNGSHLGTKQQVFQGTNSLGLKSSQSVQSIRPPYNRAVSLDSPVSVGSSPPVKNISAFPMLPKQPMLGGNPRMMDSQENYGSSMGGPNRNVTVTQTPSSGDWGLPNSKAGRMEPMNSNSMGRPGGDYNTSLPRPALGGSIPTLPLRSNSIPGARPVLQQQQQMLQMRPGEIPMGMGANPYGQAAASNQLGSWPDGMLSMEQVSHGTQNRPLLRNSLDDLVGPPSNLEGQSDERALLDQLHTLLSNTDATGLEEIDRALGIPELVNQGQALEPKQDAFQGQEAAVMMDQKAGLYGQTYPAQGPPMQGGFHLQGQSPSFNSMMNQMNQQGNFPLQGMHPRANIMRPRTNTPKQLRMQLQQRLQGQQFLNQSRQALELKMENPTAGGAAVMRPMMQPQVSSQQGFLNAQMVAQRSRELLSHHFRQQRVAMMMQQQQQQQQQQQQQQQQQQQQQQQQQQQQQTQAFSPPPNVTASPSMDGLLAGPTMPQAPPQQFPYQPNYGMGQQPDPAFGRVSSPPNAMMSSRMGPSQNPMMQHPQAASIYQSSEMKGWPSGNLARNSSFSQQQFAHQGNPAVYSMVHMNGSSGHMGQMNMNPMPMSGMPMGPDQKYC

In test [2] the test system is transactivating tegument protein VP16 (Human herpesvirus 1), Gal4-VP16 luciferase reporter. Briefly: repression of VP16-driven luciferase reporter – cell-based, luminescence, high throughput, counter-screen for SRC3 inhibitor project (AID 588794). To be noted: mammalian cells, at 3.6 µM, active compounds read high.
In test [3] the target is Nuclear receptor coactivator 1 (Homo sapiens) (UniProt Q15788). As to the kind of experiment: NCOA1 GAL4-fusion reporter inhibition – cell-based, luminescence, quadruplicate, confirmation (AID 588820;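 active means mean inhibition above 46.68%, the untreated control wells mean plus 3 SD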;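 further: 0% = DMSO wells and 100% = gossypol 36 µM treated wells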). To be noted: HEK293 GAL4-SRC1 luciferase reporter, at 3.6 µM, active compounds read high.
Chain of Nuclear receptor coactivator 1 (Homo sapiens) (Q15788 whole entry, looked up, the tested form may be a part): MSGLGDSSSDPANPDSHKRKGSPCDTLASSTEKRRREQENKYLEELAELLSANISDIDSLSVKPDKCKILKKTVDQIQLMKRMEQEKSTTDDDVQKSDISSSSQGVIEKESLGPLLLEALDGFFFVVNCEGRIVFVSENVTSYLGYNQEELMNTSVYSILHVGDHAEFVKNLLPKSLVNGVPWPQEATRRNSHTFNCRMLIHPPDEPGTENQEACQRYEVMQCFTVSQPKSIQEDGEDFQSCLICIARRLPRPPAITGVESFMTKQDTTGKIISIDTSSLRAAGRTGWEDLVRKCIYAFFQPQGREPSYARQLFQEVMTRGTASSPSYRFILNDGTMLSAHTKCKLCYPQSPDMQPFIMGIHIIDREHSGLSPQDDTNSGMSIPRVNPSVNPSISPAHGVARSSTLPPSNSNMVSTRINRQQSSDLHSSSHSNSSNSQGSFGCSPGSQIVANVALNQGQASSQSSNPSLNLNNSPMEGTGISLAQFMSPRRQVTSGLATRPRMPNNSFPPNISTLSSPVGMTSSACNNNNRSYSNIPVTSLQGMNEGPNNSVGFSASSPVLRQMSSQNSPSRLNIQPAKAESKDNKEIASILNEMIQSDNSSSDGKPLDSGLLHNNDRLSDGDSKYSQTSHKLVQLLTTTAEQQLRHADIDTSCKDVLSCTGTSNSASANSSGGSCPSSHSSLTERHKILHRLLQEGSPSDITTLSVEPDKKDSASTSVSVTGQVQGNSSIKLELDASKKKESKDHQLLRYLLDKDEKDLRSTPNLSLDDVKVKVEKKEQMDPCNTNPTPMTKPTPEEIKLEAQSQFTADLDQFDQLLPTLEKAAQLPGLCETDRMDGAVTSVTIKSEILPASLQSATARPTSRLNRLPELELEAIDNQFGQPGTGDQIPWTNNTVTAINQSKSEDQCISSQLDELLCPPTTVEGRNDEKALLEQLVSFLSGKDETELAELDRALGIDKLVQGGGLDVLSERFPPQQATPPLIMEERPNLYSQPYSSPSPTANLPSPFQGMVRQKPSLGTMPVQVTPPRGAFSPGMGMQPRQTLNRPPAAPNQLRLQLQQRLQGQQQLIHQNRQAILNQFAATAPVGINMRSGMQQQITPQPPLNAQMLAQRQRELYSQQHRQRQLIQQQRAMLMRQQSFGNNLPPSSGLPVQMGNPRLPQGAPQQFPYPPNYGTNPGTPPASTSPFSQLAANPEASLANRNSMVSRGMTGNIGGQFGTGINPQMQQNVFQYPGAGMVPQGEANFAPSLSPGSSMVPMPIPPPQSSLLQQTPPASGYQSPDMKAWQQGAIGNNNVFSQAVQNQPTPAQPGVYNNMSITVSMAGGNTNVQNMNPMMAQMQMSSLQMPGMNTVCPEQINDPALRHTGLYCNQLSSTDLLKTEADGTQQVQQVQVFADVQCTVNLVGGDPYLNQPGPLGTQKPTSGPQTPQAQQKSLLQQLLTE
Test [4] is described as follows: repression of VP16-driven luciferase reporter – cell-based, luminescence, high throughput, counter-screen for SRC1 inhibitor project (AID 588824; in the data active means inhibition above about 25%). The settings on record: cell-based VP16 transactivation luciferase luminescence; at 3.6 µM; active compounds read high.
A short description of test [5]: StAR promoter reporter inhibitors, counter-screen for LRH-1 inverse agonist project, cell-based, luminescence, high throughput (AID 651611; in the data active means inhibition above about 28%). The settings on record: StAR promoter luciferase reporter counterscreen, at 3.6 µM, active compounds read high. (In general: The purpose of a counterscreen is to sort out artefacts and off-target activity.)
Test [6] concerns the target Nuclear receptor subfamily 5 group A member 2 (Homo sapiens) (UniProt O00482). As to the kind of experiment: NR5A2 activity suppression in reporter cells – cell-based, luminescence, confirmation (AID 651613; in the data active means inhibition above about 42%;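 further: HEK293T cells co-transfected with LRH-1 and StAR promoter luciferase reporter; 0% = vehicle wells and 100% = parental cells lacking receptor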). The settings on record: cell-based LRH-1 luciferase reporter, inverse agonism; at 3.6 µM; active compounds read high.
The target of test [7] is Steroidogenic factor 1 (Homo sapiens) (UniProt Q13285). As to the kind of experiment: inverse agonism at SF1 nuclear receptor – cell-based, luminescence, high throughput, counter-screen for LRH-1 inverse agonist project (AID 651614; in the data active means inhibition above about 44%;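 further: cells cotransfected with StAR promoter reporter and SF1 expression vector; 0% = vehicle on cells with receptor and 100% = vehicle on cells lacking receptor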). The settings on record: cell-based SF1 luciferase reporter, at 3.6 µM, active compounds read high.
Chain of Steroidogenic factor 1 (Homo sapiens) (Q13285 whole entry, looked up, the tested form may be a part): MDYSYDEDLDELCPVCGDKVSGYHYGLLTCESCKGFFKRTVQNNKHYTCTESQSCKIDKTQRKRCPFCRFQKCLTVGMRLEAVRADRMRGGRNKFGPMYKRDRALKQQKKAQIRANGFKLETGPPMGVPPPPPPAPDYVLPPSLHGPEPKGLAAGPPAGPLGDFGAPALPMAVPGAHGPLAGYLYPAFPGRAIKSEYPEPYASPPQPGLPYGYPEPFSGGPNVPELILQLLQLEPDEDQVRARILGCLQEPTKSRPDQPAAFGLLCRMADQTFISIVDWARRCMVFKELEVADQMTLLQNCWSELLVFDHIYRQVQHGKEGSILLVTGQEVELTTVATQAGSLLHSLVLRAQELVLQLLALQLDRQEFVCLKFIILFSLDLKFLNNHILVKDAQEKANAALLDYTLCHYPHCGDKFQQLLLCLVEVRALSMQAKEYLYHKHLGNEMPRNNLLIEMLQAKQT
Test [8] is described as follows: compounds suppressing VP16-driven luciferase signal – cell-based, luminescence, high throughput, counter-screen for LRH-1 inverse agonist project (AID 651615; in the data active means inhibition above about 33%). To be noted: Gal4-VP16 luciferase reporter cells, at 3.6 µM, active compounds read high.
Test [9] relates to transactivating tegument protein VP16 (Human herpesvirus 1). As to the kind of experiment: compounds suppressing VP16-driven luciferase signal – cell-based, luminescence, single concentration, counter-screen for SRC2 inhibitor project (AID 652007; in the data active means inhibition above about 36%). To be noted: cell-based VP16 transactivation luciferase reporter, at 8.9 µM, active compounds read high.
The target in test [10] is Nuclear receptor coactivator 2 (Homo sapiens) (UniProt Q15596). Briefly: inhibition of GAL4-SRC2 driven luciferase expression – cell-based, luminescence, HEK293, triplicate, confirmation (AID 652008;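 active means mean inhibition above 46.5%, the solvent-only control mean plus 3 SD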;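 further: 0% = DMSO-treated cells and 100% = Gossypol at 36 µM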). To be noted: HEK293 GAL4-SRC2 luciferase reporter, at 8.9 µM, active compounds read high.

Chain of Nuclear receptor subfamily 5 group A member 2 (Homo sapiens) (O00482 whole entry, looked up): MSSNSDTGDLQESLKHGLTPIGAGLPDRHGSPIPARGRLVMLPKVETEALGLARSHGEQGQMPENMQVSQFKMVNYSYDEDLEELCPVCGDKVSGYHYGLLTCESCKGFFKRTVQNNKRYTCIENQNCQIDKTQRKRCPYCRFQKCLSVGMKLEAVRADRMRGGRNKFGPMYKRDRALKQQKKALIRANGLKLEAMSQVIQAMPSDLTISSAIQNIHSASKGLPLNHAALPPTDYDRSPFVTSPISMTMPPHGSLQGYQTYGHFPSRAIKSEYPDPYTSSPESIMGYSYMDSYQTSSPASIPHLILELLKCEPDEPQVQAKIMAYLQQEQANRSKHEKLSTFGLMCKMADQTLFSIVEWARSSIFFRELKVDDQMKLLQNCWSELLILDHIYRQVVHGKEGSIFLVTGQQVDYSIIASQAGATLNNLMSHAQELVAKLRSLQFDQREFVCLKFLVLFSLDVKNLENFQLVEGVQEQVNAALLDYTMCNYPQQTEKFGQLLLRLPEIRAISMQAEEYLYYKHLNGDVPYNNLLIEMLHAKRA

The inhibition is the change of the read-out against control, counted positive when it falls. As for `Cc1ccc(NC(=O)O/N=C/c2c(C)nn(C(C)(C)C)c2C)cc1Cl`, the inhibition in test [1] is 90.4% (active); in [2] it was 88% (active); in [3] it was 87.3% (active); in [4] it was 85.3% (active); in test [5], 88.2% (active); in test [6], 93% (active). In addition, the inhibition in test [7] is 89.2% (active); in test [8] it was 86.5% (active); in [9], 94.6% (active); in test [10], 98.3% (active).

With `CC(C)(C)c1ccc(C(=O)Nc2sc3c(c2C(=O)O)CCC3)cc1`, the inhibition in test [1] is 48.4% (active); in [2], 73% (active); in test [3] it was 42.3%; in test [4], 73.4% (active); in [5], 77.2% (active); in [6], 95.7% (active). Also, the inhibition was 90.7% (active) in [7], 77.3% (active) in test [8], 8.37% in test [9] and 10.1% in test [10].

Turning to `Nc1ccc(Oc2ccccc2-c2ccccc2)cc1`, the inhibition is 42.6% in test [1]; 17.6% in test [2]; 14.7% in test [3]; 19% in test [4]; 30.3% (active) in [5]; 53.5% (active) in test [6]. In addition, the inhibition was 49.6% (active) in [7], 39.6% (active) in test [8], 80.5% (active) in [9] and 87.8% (active) in test [10].

For the compound `Cc1cc(C(=O)CSc2nnc3ccccn23)c(C)n1-c1ccccc1`, the inhibition was 20.3% in [1]; 15.4% in [2]; -49.2% in test [3]; -25.1% in test [4]; 23.4% in [5]; -38.6% in test [6]. Also, the inhibition is 6.01% in test [7], -26.3% in test [8], 34.8% in [9] and 60.7% (active) in test [10].

Take `CCC1(O)C(=O)OCc2c1cc1n(c2=O)Cc2cc3cc(O)ccc3nc2-1` (stereo not given): the inhibition in test [1] is 94.8% (active); in [2] it was 79.2% (active); in test [3], 68.8% (active); in test [4], 77.4% (active); in [5] it was 84.6% (active); in [6], 104% (active). The inhibition was 91.4% (active) in [7], 83.8% (active) in [8], 24.9% in test [9] and 39.5% in test [10].

For the compound `COc1cc(NC(=O)COc2cc(O)c3c(c2)OC(C)(C)CC3=O)cc(OC)c1OC`, the inhibition in test [1] was 17.8%; in [2] it was 41.5% (active); in test [3] it was -14.2%; in [4], 41.3% (active); in test [5] it was 50.4% (active); in [6], 57.3% (active). Also, the inhibition in [7] was 67.5% (active); in [8], 64.6% (active); in test [9], 43.5% (active); in test [10], 38.5%.

On to `CN=c1scc(-c2ccccc2F)n1/N=C/c1ccc[nH]1`, for which the inhibition in [1] is 89% (active); in test [2], 86.5% (active); in [3] it was 71.6% (active); in test [4] it was 75.6% (active); in test [5] it was 87.2% (active); in test [6], 70.1% (active). The inhibition in test [7] was 85.6% (active); in test [8], 78.1% (active); in test [9] it was 87.7% (active); in test [10], 96.1% (active).

For the compound `Cc1cc(C)c(C(=O)/C=C/c2cccc3ccccc23)c(=O)[nH]1`, the inhibition in test [1] is 72.8% (active); in test [2], 56.7% (active); in test [3] it was 55.2% (active); in test [4], 63.5% (active); in test [5] it was 94% (active); in test [6] it was 110% (active). For the same compound, the inhibition was 97.8% (active) in test [7], 94.3% (active) in test [8], 47.2% (active) in [9] and 65.3% (active) in test [10].

As for `CC[C@H](C)[C@@H]1NC(=O)[C@@H](CC(C)C)NC(=O)[C@H](C(C)C)NC(=O)[C@H]2CSSC[C@H](NC1=O)C(=O)N2` (cyclo(C[dC]V[dL]I); disulfide 1-2), the inhibition in [1] is 99.9% (active); in test [2], 98.3% (active); in [3] it was 99.6% (active); in test [4], 98% (active); in test [5] it was 96% (active); in test [6], 109% (active). Moreover, the inhibition is 97.7% (active) in [7], 97.5% (active) in test [8], 98.3% (active) in test [9] and 99.6% (active) in test [10].

In the case of `COc1cccc(/C=N/NC(=O)c2c(-c3ccccc3)noc2C)c1O`, the inhibition in test [1] is 38.4%; in [2], 37.1% (active); in [3] it was 24.8%; in [4], 34.6% (active); in test [5], 68.8% (active); in [6], 52.1% (active). For the same compound, the inhibition was 64.6% (active) in test [7], 67.5% (active) in test [8], 2.72% in test [9] and 33.1% in test [10].

Regarding `OCC1OC(n2ccc3c(NO)ncnc32)C(O)C1O` (stereo not given), the inhibition is 93.2% (active) in test [1]; 88.2% (active) in test [2]; 48.2% (active) in test [3]; 87.4% (active) in test [4]; 93.5% (active) in test [5]; 108% (active) in [6]. Also, the inhibition in [7] was 97% (active); in test [8], 96% (active); in test [9], 53.9% (active); in test [10], 51.5% (active).

As to `O=C(Nc1nc2cc3c(cc2s1)OCCO3)C1=COCCO1`, the inhibition in test [1] was 30.4%; in test [2] it was 26.9%; in test [3], -78.2%; in test [4] it was 13.4%; in [5] it was 24.4%; in test [6] it was -3.27%. Moreover, the inhibition in test [7] was 52.2% (active); in [8], 4.13%; in [9] it was 70.8% (active); in [10], 81.6% (active).

For `COC1=CC(=O)c2c(ccc3ncnc(N)c23)C1=O`, the inhibition was 60.8% (active) in [1]; 65.1% (active) in test [2]; -4.46% in test [3]; 64.3% (active) in test [4]; 62.4% (active) in [5]; 82.8% (active) in [6]. Besides, the inhibition was 84.6% (active) in [7], 82.1% (active) in test [8], 37.5% (active) in test [9] and 69.5% (active) in [10].

As to `Cc1cc(C)c2sc(NNC(=O)c3ccc(S(=O)(=O)N4CCc5ccccc5C4)cc3)nc2c1`, the inhibition in test [1] is 46.6% (active); in [2] it was 41.1% (active); in test [3] it was 50% (active); in test [4], 46.6% (active); in test [5], 68.6% (active); in test [6], 89.6% (active). In addition, the inhibition in [7] is 66.8% (active); in test [8], 66.6% (active); in [9] it was -4.24%; in test [10] it was 29.3%.

Turning to `N#Cc1sc2nccc(Nc3ccccc3)c2c1N`, the inhibition in [1] was 87.1% (active); in test [2], 62.4% (active); in test [3], 62.9% (active); in test [4] it was 58.6% (active); in test [5], 32.5% (active); in [6], 66.4% (active). Also, the inhibition is 48.8% (active) in test [7], 79.6% (active) in test [8], 4.1% in test [9] and 52.2% (active) in test [10].
